# Test results reported in PubChem BioAssay AID1209 (Sanford-Burnham Center for Chemical Genomics, 2008).
# In all, about 190,000 compounds went through this assay and about 810 (0.43%) were called active. Only a selection was taken, and actives are over-represented in it overall. Unmarked numbers belong to inactive results. Cut-off read from the data, not from the text of the source: active = inhibition above about 50%; inactive = the rest.
# Target: Mannose-6-phosphate isomerase (Homo sapiens) (UniProt P34949)
# Sequence (P34949 whole entry, looked up): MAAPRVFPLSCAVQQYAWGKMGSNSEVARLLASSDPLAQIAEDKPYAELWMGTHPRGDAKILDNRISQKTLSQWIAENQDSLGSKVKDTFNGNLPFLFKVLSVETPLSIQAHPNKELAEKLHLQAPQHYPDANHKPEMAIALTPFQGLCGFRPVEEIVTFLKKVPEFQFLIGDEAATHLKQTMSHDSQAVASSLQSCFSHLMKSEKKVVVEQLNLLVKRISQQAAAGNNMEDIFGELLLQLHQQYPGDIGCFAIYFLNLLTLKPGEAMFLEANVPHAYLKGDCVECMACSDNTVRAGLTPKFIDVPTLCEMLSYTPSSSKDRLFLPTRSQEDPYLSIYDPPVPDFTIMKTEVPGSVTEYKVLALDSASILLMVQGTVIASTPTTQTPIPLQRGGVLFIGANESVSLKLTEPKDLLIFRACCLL
# Assay: inhibitors of human PMI, primary screen, biochemical, fluorescence intensity, coupled assay (AID 1209);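 note: plate controls were DMSO vehicle for no effect and wells lacking substrate for full effect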
# Conditions: purified PMI enzyme, at 20 µM, hits give high values
row,Compound,inhibition
1,Cc1ccc(C2CC(C(F)(F)F)n3ncc(C(=O)NCc4ccco4)c3N2)cc1 (stereo not given),108% (active)
2,CCN(CC)c1ccc(NC(=O)COc2ccccc2C)cc1S(=O)(=O)Nc1ccccc1OC,38.9%
3,O=C(NCc1ccco1)c1ccccc1-c1ccc(C(F)(F)F)cc1,4.9%
4,CCn1c(C)nc2cc(C(=O)N/N=C/c3cccc(OC)c3O)ccc21,5.6%
5,CCOc1ccc(NC(=S)Nc2cc(-c3ccccc3)[nH]n2)cc1,35.1%
6,CC1=NN(c2ccccc2)C(=O)/C1=C/C=C/c1ccc(N(C)C)cc1,14.6%
7,Fc1ccc(NC(=S)Nc2cccc3cnccc23)cc1,10.9%
8,Cc1c(Br)c(C(=O)NCc2cc3cc(Cl)ccc3[nH]2)nn1C,5.7%
9,COc1cc(/C=N/N=C(/N)c2nonc2N)cc(Br)c1OCc1cccc(C)c1,16.3%
10,COCCNC(=O)/C(C#N)=C\c1ccc(CNS(=O)(=O)c2ccc(C)cc2)o1,6.2%
11,O=C1c2ccccc2C(=O)N1CN(C(=O)COc1ccccc1)c1ccccc1,3.5%
12,COc1ccc(-c2nc(SC)n(C)c(=O)c2C#N)cc1OC,13.4%
13,CC(Oc1ccccc1)C(=O)N1CCN=C1SCc1ccccc1 (stereo not given),-6.4%
14,NS(=O)(=O)c1ccc(NC(=O)C2(c3ccccc3)CCCC2)cc1,1.9%
15,CC(=O)Nc1ccc(/C(C)=N/NC(=O)c2ccccc2Cl)cc1,5.1%
16,O=C(COC(=O)c1cccnc1Cl)NCC1CCCO1 (stereo not given),-1.2%
17,COC(=O)c1ccc[n+](CC(=O)c2ccc(Br)cc2)c1,-34.8%
18,Clc1ccc(CN2CCN(/N=C/c3cccnc3)CC2)cc1,85.6% (active)
19,O=S(=O)(/C=C/c1ccccc1)N1CCN(Cc2ccccc2)CC1,-1.6%
20,Cc1ccc(SCc2cn3cccnc3n2)cc1,12.5%
21,CCOC(=O)c1sc(NC(=O)CSc2nc(C)cc(C)n2)c(C#N)c1C,4.2%
22,Cc1c(-c2ccccc2)[n+](=O)c(-c2ccc(Cl)cc2)c(C)n1[O-],4.1%
23,O=S(=O)(Nc1ccc(Cl)cc1)c1ccc(N2CCOCC2)c(NC(=S)NCCN2CCOCC2)c1,12.4%
24,COc1ccc(N2C(=O)CCC(C(=O)NCCN3CCOCC3)C2c2ccc(OC)c(OC)c2)cc1 (stereo not given),17.2%

row,Compound,inhibition
1,COC(=O)c1c(-c2ccco2)csc1NC(=O)C1CC=CCC1C(=O)O (stereo not given),51.4% (active)
2,Cc1cc(/C=N\NC(=O)COc2cccc3cccnc23)c(C)n1-c1ccccc1,1.7%
3,COc1cccc(NC(=O)C2CC(=O)N=C(N)S2)c1 (stereo not given),15.2%
4,NC(=O)c1ccc(N=C2C(=O)Nc3ccc([N+](=O)[O-])cc32)cc1,52.5% (active)
5,Cc1cc(NC(=O)C(C)C)ncc1NC(=O)c1ccccn1,0.2%
6,COc1ccc2c(c1)CC/C2=N\OC(=O)c1ccccc1C,-5%
7,COc1ccc(OC)c(-c2oc3ccccc3c(=O)c2O)c1,-5.6%
8,CC1(C)CC(CCC(=O)Nc2ccc(S(N)(=O)=O)cc2)C(=O)O1 (stereo not given),-3.1%
9,Cc1ccc(P(=O)(CO)c2ccc(C)cc2)cc1,-12%
10,CCCCNc1nc(NC)nc(Cl)c1SC,0.4%
11,COC(=O)C1=C(C(=O)OC)SC2(S1)C(C(=O)OC)=C(C(=O)OC)SC1=C2c2cc(C)cc(C)c2NC1(C)C,18.1%
12,O=C(CSc1ccc(-c2ccccn2)nn1)c1ccc(F)cc1,62.5% (active)
13,CC1CCc2c(sc(NC(=O)CCCn3cnc([N+](=O)[O-])n3)c2C(N)=O)C1 (stereo not given),1.2%
14,COC(=O)c1cccc(NC(=O)CCc2cc(OC)c(OC)c(OC)c2)c1,-5.4%
15,Oc1c(/C=N/c2ncn[nH]2)ccc2ccccc12,14.9%
16,Cc1ccc(C(CC(=O)c2ccco2)SCCO)cc1 (stereo not given),88.3% (active)
17,c1ccc(C2=Nn3c(nnc3-c3n[nH]c4c3CCC4)SC2)cc1,8%
18,Cc1ccc(SCC(=O)NC(=O)NCc2ccco2)cc1C,-3.3%
19,CN=C(c1ccco1)n1c(=S)nc(-c2ccco2)n(C)c1=S,51.4% (active)
20,COc1cccc(-c2nnc(NC(=O)Cc3cccs3)s2)c1,-3%
21,NC(=O)c1nn(CC(=O)Nc2ccc3c(c2)OCO3)cc1[N+](=O)[O-],0%
22,Cn1c(N)c(C(=O)Nc2ccc3ccccc3c2)sc1=S,64.8% (active)
23,O=C(CSc1nnc(-c2ccccc2)c(-c2ccccc2)n1)NC1CCS(=O)(=O)C1 (stereo not given),-3.8%
24,CC1CCCN(C(=S)SCC(=O)c2cc(Br)cc(Br)c2O)C1 (stereo not given),66.4% (active)

row,Compound,inhibition
1,O=C1CNC(=O)c2c(nc3n2CCC3)N1,-20.3%
2,O=C(CSc1nnnn1C1CCCC1)Nc1cccc(NC(=O)c2ccco2)c1,8.3%
3,COc1ccc(C(=O)Nc2nc3c(s2)Cc2cc(OC)ccc2-3)cc1,-2.4%
4,CCOC(=O)c1cc(C(C)=O)c(=O)[nH]c1C,2.7%
5,NC(=O)CSC1=Nc2ccccc2C2=NC(c3ccccc3)C(=O)N12 (stereo not given),-8.5%
6,COC(=O)[C@@H](N)Cc1ccc(O)cc1,2.6%
7,Cc1ccc(C(=O)N/N=C/c2ccc(-c3ccccc3[N+](=O)[O-])o2)cn1,52.2% (active)
8,Cc1ccccc1NS(=O)(=O)c1ccc(C(=O)OCC(=O)NCC(C)C)cc1,-11.1%
9,CCOc1ccccc1NC(=O)CCS(=O)(=O)c1cccc2nonc12,0.7%
10,COCCN=c1scc(-c2ccco2)n1/N=C/c1ccc(O)c(O)c1O,69.7% (active)
11,COc1ccc2c(C)c(Cc3ccccc3)c(=O)oc2c1OC,0.7%
12,O=C(N/N=C/c1ccncc1)c1nc(-c2ccccc2)n2c1CCCCC2,5.7%
13,O=C(O)CCC(=O)NNC(=O)CCC(=O)Nc1ccccc1,13.6%
14,CCOC(=O)C1=C(C)Nc2ccccc2N=C1NC(=O)/C=C/c1ccc(OC)cc1OC,19.3%
15,Cc1cc(C)cc(Nc2cc(=O)n(C3CCCCC3)c(=O)[nH]2)c1,12.2%
16,Cc1nc2cc3c(cc2c(C)c1C(=O)OC(C)C)OCO3,-5.2%
17,COc1cccc(-c2nc(CS(=O)(=O)CC(=O)Nc3cccc(C)c3C)c(C)o2)c1,7.1%
18,O=c1c(-c2ccccc2)c(O)nc2ccccn12,4.9%
19,CCOC(=O)N1CCN(CC(=O)Nc2cc(OCC)ccc2OCC)CC1,7%
20,COc1ccccc1C1C(C(C)=O)=C(O)C(=O)N1CCc1ccccc1 (stereo not given),4.1%
21,COc1ccc2c(=O)c(-c3ccccc3)coc2c1,52.5% (active)
22,CNC[C@H](O)c1ccc(O)c(O)c1,63.2% (active)
23,O=C(O)c1cc(-c2ccccc2)n[nH]1,-12%
24,COc1cc(/C=N/NC(=O)c2cc3ccccc3cc2O)ccc1OCCN1CCCCC1,73.9% (active)

row,Compound,inhibition
1,Cc1cccc(-n2c(=S)[nH]c3c(oc4ccccc43)c2=O)c1,-1.9%
2,O=C(NC1CCCCC1)C(=S)N1CCOCC1,10.9%
3,COc1cc(C(=S)N2CCCC2)ccc1O,-0.7%
4,O=C(Nn1cnnc1)c1ccc(Br)s1,-17.3%
5,O=C(Cc1cnn(-c2ccccc2)c1)c1ccc(O)c(O)c1O,70.8% (active)
6,CC(=O)N(C)c1nnc(-c2ccccn2)s1,-0.7%
7,CCOc1ncccc1C(=O)Nc1nc(SC)ns1,-7%
8,Cc1cccnc1Nc1nc(-c2ccc(O)cc2O)cs1,10.6%
9,CC1(c2ccc([N+](=O)[O-])cc2)CC(C)(C)N(C(=O)c2ccccc2)c2ccccc21 (stereo not given),15.2%
10,COc1ccc(-c2nc(-c3ccccc3)c(-c3cc([N+](=O)[O-])ccc3C)[nH]2)cc1O,22.5%
11,Cc1ccccc1C(=O)Nc1sc(C)c(C)c1C(=O)c1ccccc1,13.9%
12,COc1ccc(NS(=O)(=O)c2ccc(N3CCCC3)c(NC(=S)Nc3cccc(C)c3C)c2)cc1,78.9% (active)
13,Cc1ccc2cc(C(c3nnnn3C3CCCC3)N3CCOCC3)c(=O)[nH]c2c1C (stereo not given),-2.5%
14,C[C@]12CC[C@@H]3c4ccc(O)cc4CC[C@H]3[C@@H]1CC[C@@H]2O,-5.7%
15,C/C(=N\Nc1nc(N2CCOCC2)nc(N2CCOCC2)n1)c1cccc([N+](=O)[O-])c1,-11.8%
16,COc1ccc(N2C(=O)/C(=C/N(C)C)NC2=S)cc1,6.1%
17,O=C(CSc1nc(-c2ccccc2)nc2ccccc12)Nc1cccc(C(=O)O)c1,20.6%
18,O=C(N/C(=C\c1cccnc1)C(=O)N1CCOCC1)c1ccco1,-15.9%
19,O=C(NCc1ccccc1)c1cnc(-c2ccccn2)nc1C(F)(F)F,-3.7%
20,COC(=O)c1cccc(NC(N)=S)c1,-7.9%
21,O=c1[nH]c2cc3c(cc2cc1C(c1nnnn1C1CCCC1)N1CCCc2ccccc21)OCCO3 (stereo not given),12.8%
22,c1ccc(Cc2nn3c(COc4ccccc4)nnc3s2)cc1,53.1% (active)
23,C=CCOc1cccc(CNc2ccc3[nH]c(=O)[nH]c3c2)c1,17.8%
